According to PubChem BioAssay (NCATS):
Records with an inconclusive call do not appear. Active and inactive are the calls of the source. Calls follow the shape of the dose curve; as a rule, active = well fitted inhibition curve with a large enough effect; inconclusive = small, poorly fitted or top-dose-only effect; inactive = flat fitted curve, though single readings scatter. Where a SMILES comes first, the peptide text is derived from it. Bridges are numbered along the chain shown (N, C = ends). [ ]: non-standard residue; d: D form. hArg = N=C(N)NCCCC[C@H](N)C(=O)O; Mpa = O=C(O)CCS

Key:
[1] = qHTS profiling for inhibitors of Plasmodium falciparum proliferation (AID 504749);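 also: 0% = DMSO vehicle and full inhibition = artemisinin control; nearly all actives have a fitted effect of over 60% in size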; settings: P. falciparum in erythrocytes, SYBR Green DNA, 72 h
In short: (§1)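 Each compound contacts P. falciparum-infected red blood cells for 72 h at 37 C; lysis buffer (Tris, EDTA, saponin, Triton X, SYBR Green I) is added and fluorescence measured next morning; values normalized to controls.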

3D7 = assay: as above; settings: P. falciparum in erythrocytes, SYBR Green DNA, 72 h; series mostly up to 28.7 µM
In short: as §1

7G8 = assay: as above; settings: P. falciparum in erythrocytes, SYBR Green DNA, 72 h; series mostly up to 28.7 µM
In short: as §1

AA1029 = assay: as above; settings: P. falciparum in erythrocytes, SYBR Green DNA, 72 h; series mostly up to 28.7 µM
In short: as §1

AS120 = assay: as above; settings: P. falciparum in erythrocytes, SYBR Green DNA, 72 h; series mostly up to 28.7 µM
In short: as §1

ATS189 = assay: as above; settings: P. falciparum in erythrocytes, SYBR Green DNA, 72 h; series mostly up to 28.7 µM
In short: as §1

ATS95 = assay: as above; settings: P. falciparum in erythrocytes, SYBR Green DNA, 72 h; series mostly up to 28.7 µM
In short: as §1

C2A = assay: as above; settings: P. falciparum in erythrocytes, SYBR Green DNA, 72 h; series mostly up to 28.7 µM
In short: as §1

CP185 = assay: as above; settings: P. falciparum in erythrocytes, SYBR Green DNA, 72 h; series mostly up to 28.7 µM
In short: as §1

CP191 = assay: as above; settings: P. falciparum in erythrocytes, SYBR Green DNA, 72 h; series mostly up to 28.7 µM
In short: as §1

CP192 = assay: as above; settings: P. falciparum in erythrocytes, SYBR Green DNA, 72 h; series mostly up to 28.7 µM
In short: as §1

CP194 = assay: as above; settings: P. falciparum in erythrocytes, SYBR Green DNA, 72 h; series mostly up to 28.7 µM
In short: as §1

CP201 = assay: as above; settings: P. falciparum in erythrocytes, SYBR Green DNA, 72 h; series mostly up to 28.7 µM
In short: as §1

CP203 = assay: as above; settings: P. falciparum in erythrocytes, SYBR Green DNA, 72 h; series mostly up to 28.7 µM
In short: as §1

CP211 = assay: as above; settings: P. falciparum in erythrocytes, SYBR Green DNA, 72 h; series mostly up to 28.7 µM
In short: as §1

CP215 = assay: as above; settings: P. falciparum in erythrocytes, SYBR Green DNA, 72 h; series mostly up to 28.7 µM
In short: as §1

CP217 = assay: as above; settings: P. falciparum in erythrocytes, SYBR Green DNA, 72 h; series mostly up to 28.7 µM
In short: as §1

CP237 = assay: as above; settings: P. falciparum in erythrocytes, SYBR Green DNA, 72 h; series mostly up to 28.7 µM
In short: as §1

CP238 = assay: as above; settings: P. falciparum in erythrocytes, SYBR Green DNA, 72 h; series mostly up to 28.7 µM
In short: as §1

CP247 = assay: as above; settings: P. falciparum in erythrocytes, SYBR Green DNA, 72 h; series mostly up to 28.7 µM
In short: as §1

[2] = at 12.8 µM (top of the series), parasite line A
[3] = at 12.8 µM (top of the series), parasite line B
[4] = at 28.7 µM (top of the series), parasite line A
[5] = at 28.7 µM (top of the series), parasite line B

CC(C)(C)C(=O)OCOC(=O)[C@@H]1N2C(=O)[C@@H](NC(=O)[C@H](N)c3ccccc3)[C@H]2SC1(C)C
inactive: activity, negative = inhibition [1, 2] -1.26% | activity, negative = inhibition [1, 3] -15.3% | Potency (3D7) | Potency (7G8) | Potency (AA1029) | Potency (AS120) | Potency (ATS189) | Potency (ATS95) | Potency (C2A) | Potency (CP185) | outcome (CP191) | outcome (CP192) | outcome (CP194) | outcome (CP201) | Potency (CP203) | outcome (CP211) | Potency (CP215) | outcome (CP217) | Potency (CP237) | Potency (CP238) | Potency (CP247)

CC1CCc2cc(F)cc3c(=O)c(C(=O)O)cn1c23 (configuration not stated)
inactive: activity, negative = inhibition [1, 4] -7.54% | activity, negative = inhibition [1, 5] 6.45% | Potency (3D7) | Potency (7G8) | Potency (AA1029) | Potency (AS120) | Potency (ATS189) | Potency (ATS95) | Potency (C2A) | Potency (CP185) | outcome (CP191) | outcome (CP192) | outcome (CP194) | outcome (CP201) | outcome (CP211) | Potency (CP215) | outcome (CP217) | Potency (CP237) | Potency (CP238) | Potency (CP247)

C[C@@H]1CCC[C@H](C)N1
inactive: activity, negative = inhibition [1, 2] 13.8% | activity, negative = inhibition [1, 3] -5.49% | Potency (3D7) | Potency (7G8) | Potency (AA1029) | Potency (AS120) | Potency (ATS189) | Potency (ATS95) | Potency (C2A) | Potency (CP185) | outcome (CP191) | outcome (CP192) | outcome (CP194) | outcome (CP201) | outcome (CP211) | Potency (CP215) | outcome (CP217) | Potency (CP237) | Potency (CP238) | Potency (CP247)

O=S1(=O)OC(c2ccc(O)cc2)(c2ccc(O)cc2)c2ccccc21
inactive: activity, negative = inhibition [1, 4] -0.266% | activity, negative = inhibition [1, 5] 7% | Potency (3D7) | Potency (7G8) | Potency (AA1029) | Potency (AS120) | Potency (ATS189) | Potency (ATS95) | Potency (C2A) | Potency (CP185) | outcome (CP191) | outcome (CP192) | outcome (CP194) | outcome (CP201) | Potency (CP203) | outcome (CP211) | outcome (CP217) | Potency (CP237) | Potency (CP238) | Potency (CP247)

O[C@@H]1CO[C@H]2[C@@H]1OC[C@@H]2O
inactive: activity, negative = inhibition [1, 4] 8.49% | activity, negative = inhibition [1, 5] 1.12% | Potency (3D7) | Potency (7G8) | Potency (AA1029) | Potency (AS120) | Potency (ATS189) | Potency (ATS95) | Potency (C2A) | Potency (CP185) | outcome (CP191) | outcome (CP192) | outcome (CP194) | outcome (CP201) | outcome (CP211) | Potency (CP215) | outcome (CP217) | Potency (CP237) | Potency (CP238) | Potency (CP247)

O=C(O)COC(=O)Cc1ccccc1Nc1c(Cl)cccc1Cl
inactive: activity, negative = inhibition [1, 2] -3.73% | activity, negative = inhibition [1, 3] 2.28% | Potency (3D7) | Potency (7G8) | Potency (AA1029) | Potency (AS120) | Potency (ATS189) | Potency (ATS95) | Potency (C2A) | Potency (CP185) | outcome (CP191) | outcome (CP192) | outcome (CP194) | outcome (CP201) | Potency (CP203) | outcome (CP211) | Potency (CP215) | outcome (CP217) | Potency (CP237) | Potency (CP238) | Potency (CP247)

NC(=O)[C@@H]1CSSCCC(=O)N[C@@H](CCCCN=C(N)N)C(=O)NCC(=O)N[C@@H](CC(=O)O)C(=O)N[C@@H](Cc2c[nH]c3ccccc23)C(=O)N2CCC[C@H]2C(=O)N1 ([Mpa][hArg]GDWPC-NH2; disulfide 1-7)
inactive: activity, negative = inhibition [1, 4] -6.16% | activity, negative = inhibition [1, 5] 11.6% | Potency (3D7) | Potency (7G8) | Potency (AA1029) | Potency (AS120) | Potency (ATS189) | Potency (ATS95) | Potency (C2A) | Potency (CP185) | outcome (CP191) | outcome (CP192) | outcome (CP194) | outcome (CP201) | Potency (CP203) | outcome (CP211) | Potency (CP215) | outcome (CP217) | Potency (CP237) | Potency (CP238) | Potency (CP247)

Cc1c(C)c2c(c(C)c1OC(=O)c1cccnc1)CC[C@@](C)(CCC[C@H](C)CCC[C@H](C)CCCC(C)C)O2
inactive: activity, negative = inhibition [1, 4] -3.82% | activity, negative = inhibition [1, 5] -2.45% | Potency (3D7) | Potency (7G8) | Potency (AA1029) | Potency (AS120) | Potency (ATS189) | Potency (ATS95) | Potency (C2A) | Potency (CP185) | outcome (CP191) | outcome (CP192) | outcome (CP194) | outcome (CP201) | Potency (CP203) | outcome (CP211) | Potency (CP215) | outcome (CP217) | Potency (CP237) | Potency (CP238) | Potency (CP247)

O=C(O)CCCc1ccccc1
inactive: activity, negative = inhibition [1, 4] 3.34% | activity, negative = inhibition [1, 5] -0.114% | Potency (3D7) | Potency (7G8) | Potency (AA1029) | Potency (AS120) | Potency (ATS189) | Potency (ATS95) | Potency (C2A) | Potency (CP185) | outcome (CP191) | outcome (CP192) | outcome (CP194) | outcome (CP201) | Potency (CP203) | outcome (CP211) | Potency (CP215) | outcome (CP217) | Potency (CP237) | Potency (CP238) | Potency (CP247)

O=C(O)CNC(=O)c1ccccc1I
inactive: activity, negative = inhibition [1, 4] 6.37% | activity, negative = inhibition [1, 5] 11.3% | Potency (3D7) | Potency (7G8) | Potency (AA1029) | Potency (AS120) | Potency (ATS189) | Potency (ATS95) | Potency (C2A) | Potency (CP185) | outcome (CP191) | outcome (CP192) | outcome (CP194) | outcome (CP201) | outcome (CP211) | Potency (CP215) | outcome (CP217) | Potency (CP237) | Potency (CP238) | Potency (CP247)

Nc1ncnc2c1ncn2[C@@H]1O[C@H](COP(=O)(O)O)[C@@H](O)[C@H]1O
inactive: activity, negative = inhibition [1, 4] -10.7% | activity, negative = inhibition [1, 5] 4.33% | Potency (3D7) | Potency (7G8) | Potency (AA1029) | Potency (AS120) | Potency (ATS189) | Potency (ATS95) | Potency (C2A) | Potency (CP185) | outcome (CP191) | outcome (CP192) | outcome (CP194) | outcome (CP201) | Potency (CP203) | outcome (CP211) | Potency (CP215) | outcome (CP217) | Potency (CP237) | Potency (CP238) | Potency (CP247)

COc1ccc(NS(=O)(=O)c2ccc(N)cc2)nn1
inactive: activity, negative = inhibition [1, 2] 2.8% | activity, negative = inhibition [1, 3] 13.5% | Potency (3D7) | Potency (7G8) | Potency (AA1029) | Potency (AS120) | Potency (ATS189) | Potency (ATS95) | Potency (C2A) | Potency (CP185) | outcome (CP191) | outcome (CP192) | outcome (CP194) | outcome (CP201) | Potency (CP203) | outcome (CP211) | Potency (CP215) | outcome (CP217) | Potency (CP237) | Potency (CP238) | Potency (CP247)
